Test results as given in the OligoGym collection.

Biological target: PLS1
Experiment: pooled miR-30 sensor sort-seq; sequence = guide strand
Settings: shRNA
Further: reference of the scale not given here.

Sequence | sensor-assay potency score (higher = more potent)
TTAACAATGCAATCAGAGCTTC | -0.361
TTGTAGTTCTTCAAGCTCCTCC | 0.438
TTCCTTGCTCTCTCCTTCCAGT | -0.4

Biological target: PLTP
Experiment: as above
Settings: shRNA

Sequence | sensor-assay potency score (higher = more potent)
TCATACACCTTCTTGAAGGTTC | -0.197
TACACCTTCAAGAACCAGTAGA | -0.191
TTGAGCAGGACCGTCCCTGCGT | -0.0816
ATAGATTCGGAACCTGCGCAGG | -1.18
TTCTTCTCAATCACCTCTCGCA | -0.149
ACATTGGACACTTTCATCCGTC | 0.0628
TACAGCTTCAAATCCCGTCTTC | -0.171
TCATACACCTTCAAGAACCAGT | 0.217
TTAAATTGGGTACAGCTTCAAA | -1.22
TTGGAATAGATTCGGAACCTGC | -0.704
TTGAAGCATCAGCTCCTGCTGT | 0.293
TTGGACACTTTCATCCGTCCAG | -0.0718

Biological target: PLXNA3
Experiment: as above
Settings: shRNA

Sequence | sensor-assay potency score (higher = more potent)
TACAAGGACAGCGTGTCTGAGG | -0.523
TGTCTTGTAGTCGATCTGCTGA | -0.0226
TAGAACTCTGAGTCTCCCGCGC | -0.24
TAGATCTCGGAGACCATCTTGC | -0.165
TAGTCTATGAGCAGCAGCTTGT | -0.951
TCACACTCGATCTTGGTGGTGA | 0.265
TAGTAGGTAAAGGAGGAGCGGT | -1.08
ATCTCGGAGACCATCTTGCTGC | -1.06
TTGTTGATGTTGTCCACGGGGG | -0.257
TTGTGTGTCCGAGACAGTGAGC | -0.941
TTGTAGTCGATCTGCTGACGGA | -0.986
ATGTCGAACACGAACTGCGGGT | -1.37

Biological target: PM20D1
Experiment: as above
Settings: shRNA

Sequence | sensor-assay potency score (higher = more potent)
AATACAGTCACCACTGTCCCGC | -0.75
TTGGACTGTCTGTCCAGGGTGA | 0.135
TTGTCGTCCAGTGTGCCCCGAC | -0.594
TACATTTGTTAAGTCAAGCCTG | 0.298
TTTCTCGTTGACTCCATGGATG | -0.946
TTTCTCTCCATAAACCTGCTTA | 0.0874
TTGGACTGAGATTTTCTCGTTG | 0.297
TTTATGAATGTATTTTCCGAAC | -1.32
TTGGATAGTGAACAGGTGGCTA | -0.715
TTGAATATGGTGAGTGCCGTGG | -0.197
ATGACATTGAACTTGACCCCTG | -0.759
TGACATTGAACTTGACCCCTGC | 0.0724
